# Records with an inconclusive call do not appear. Entries that show only a call come without a potency. Active and inactive are the calls of the source. Calls follow the shape of the dose curve; as a rule, active = well fitted curve in the direction sought with a large enough effect; inconclusive = small, poorly fitted or top-dose-only effect, or another doubt; inactive = no such curve, though single readings can be large; an effect the other way counts as inactive or inconclusive.
# Test: P-glycoprotein substrates identified in KB-3-1 adenocarcinoma cell line, qHTS therapeutic library screen (AID 1346986); also: nearly all actives have a fitted effect of over 60% in size;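 also: potency is read from the fitted curve at half-maximal effect; potency is for cytotoxicity meaning loss of cell viability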
# Conditions: KB-3-1 parental cells viability, CellTiter-Glo, 72 h; series mostly up to 44.5 µM; activity change, negative = cytotoxicity: at the top concentration
# How it was run: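 Viability read by CellTiter-Glo after 72 h compound exposure in dose-response of KB-3-1 and KB-8-5-11 (P-gp-high) cells. Hits needed AC50 < 10 uM, >50% maximum response and curve class -1.1 to -2.4. Cherry-picks retested ± tariquidar, including pcDNA/MDR-19 HEK-293 pair.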
SMILES,"activity change, negative = cytotoxicity",outcome,Potency
CCCCC(O)/C=C(C)/C=C/C=C/C(=O)N1CCCC1=O (configuration not stated),3.12% (inactive),–,–
CCCCCOc1ccc(C2SC(=O)NC2=O)cc1OCC (configuration not stated),–,inactive,–
CO/N=C(/C(=O)N[C@@H]1C(=O)N2C(C(=O)O)=C(Cn3nnc(C)n3)CS[C@H]12)c1csc(N)n1,–,inactive,–
CC(=O)Nc1ccn(C2COC(COC(=O)c3ccccc3)O2)c(=O)n1 (configuration not stated),–,inactive,–
C=CC[N+]1([C@H]2C[C@H]3[C@@H]4CC[C@H]5C[C@H](OC(C)=O)[C@@H](N6CCCCC6)C[C@]5(C)[C@H]4CC[C@]3(C)[C@H]2OC(=O)CC)CCCCC1,–,inactive,–
CC(C)=CCNc1ncnc2c1ncn2[C@@H]1O[C@H](CO)[C@@H](O)[C@H]1O,–,–,5.8 µM (active)
CCOC(=O)c1ccc(OCCN2C[C@H](O)[C@@H](O)[C@H](O)[C@H]2CO)cc1,–,inactive,–
COc1cc(NS(=O)(=O)c2ccc(N)cc2)nc(C)n1,–,inactive,–
O=C(CCCCCCCCC#CI)Oc1ccccc1,–,inactive,–

# Test: P-glycoprotein substrates identified in KB-8-5-11 adenocarcinoma cell line, qHTS therapeutic library screen (AID 1346987); also: nearly all actives have a fitted effect of over 65% in size
# Conditions: KB-8-5-11 (P-gp overexpressing) viability, CellTiter-Glo, 72 h; series mostly up to 44.5 µM; activity change, negative = cytotoxicity: at the top concentration
# How it was run: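 Luminescence from CellTiter-Glo, read 5 min after addition, quantified survival of KB-8-5-11 (P-gp-overexpressing) cells exposed to compounds for 72 h. AC50 was derived from concentration-response curves.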
SMILES,outcome,"activity change, negative = cytotoxicity"
CCCCC(O)/C=C(C)/C=C/C=C/C(=O)N1CCCC1=O (configuration not stated),inactive,–
CCCCCOc1ccc(C2SC(=O)NC2=O)cc1OCC (configuration not stated),–,5.23% (inactive)
CO/N=C(/C(=O)N[C@@H]1C(=O)N2C(C(=O)O)=C(Cn3nnc(C)n3)CS[C@H]12)c1csc(N)n1,–,5.85% (inactive)
CC(=O)Nc1ccn(C2COC(COC(=O)c3ccccc3)O2)c(=O)n1 (configuration not stated),–,0.86% (inactive)
C=CC[N+]1([C@H]2C[C@H]3[C@@H]4CC[C@H]5C[C@H](OC(C)=O)[C@@H](N6CCCCC6)C[C@]5(C)[C@H]4CC[C@]3(C)[C@H]2OC(=O)CC)CCCCC1,inactive,–
CCOC(=O)c1ccc(OCCN2C[C@H](O)[C@@H](O)[C@H](O)[C@H]2CO)cc1,inactive,–
COc1cc(NS(=O)(=O)c2ccc(N)cc2)nc(C)n1,inactive,–
O=C(CCCCCCCCC#CI)Oc1ccccc1,inactive,–

# Reference: PubChem BioAssay (NCATS)
